Measured values: PubChem BioAssay (Tox21)
Records with an inconclusive call do not appear. Active and inactive are the calls of the source. Unless noted, calls follow the shape of the dose curve; as a rule, active = well fitted curve in the direction sought with a large enough effect in the repeat runs; inconclusive = weak or mixed curves; inactive = no such curve, though single readings can be large; an effect the other way counts as inactive or inconclusive.

Experiments:
[1] = qHTS assay to identify small molecule antagonists of the sonic hedgehog signaling (Shh) pathway (AID 1259369; calls by dose curve; also: nearly all actives have a fitted effect of over 45% in size)
Procedure, shortened: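 Gli1 transcriptional reporter (firefly Luc) in NIH/3T3 background, conditioned-medium activated. 24hr exposure, luminescence endpoint.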

[2] = qHTS assay to identify small molecule agonists of the androgen receptor (AR) signaling pathway in the presence of an antagonist - cell viability counter screen (AID 1259379);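 also: MDA-kb2 human breast cancer cells carrying an MMTV luciferase reporter; series mostly up to about 92 µM; nearly all actives have a fitted effect of over 25% in size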
Procedure, shortened: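 Counter screen for cell viability run in parallel with the AR agonist-mode luciferase assay. MDA-kb2 cells were co-treated with nilutamide (3.0uM final) and compounds, then incubated 16 hr at 37C, and CellTiter-Fluor fluorescence was measured.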

[3] = qHTS assay to identify small molecule agonists of the estrogen receptor beta (ER-beta) signaling pathway - cell viability counter screen (AID 1259380); also: nearly all actives have a fitted effect of over 30% in size
Procedure, shortened: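 In this qHTS counter screen, HEK293T cells carrying an ER-beta/UAS beta-lactamase reporter, grown in 2% charcoal-stripped FBS, received compound for 16 hr; ATP-based CellTiter-Glo luminescence was then read after 30 min at room temperature.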

[4] = qHTS assay to identify small molecule antagonists of the estrogen receptor beta (ER-beta) signaling pathway - cell viability counter screen (AID 1259382);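 also: HEK293T cells carrying ER-beta-UAS-bla reporter stimulated with estradiol; series mostly up to about 92 µM; nearly all actives have a fitted effect of over 55% in size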
Procedure, shortened: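 HEK293T ER-beta-UAS-bla, 2% charcoal-stripped FBS; compounds + 1nM E2 16 hr 37C; CellTiter-Glo luminescence, 30 min RT.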

[5] = target: Estrogen receptor (Homo sapiens) (UniProt P03372); test: qHTS assay to identify small molecule agonists of the estrogen receptor alpha (ER-alpha) signaling pathway in the presence of an antagonist (AID 1259383; calls by dose curve; also: top concentration of the series differs between compounds; nearly all actives have a fitted effect of over 15% in size)
Procedure, shortened: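 ER-alpha agonism measured under antagonist challenge: 10.0nM ICI-182,780 (final) plus compound, 15 concentrations, 22hr, VM7Luc4E2 ERE-luciferase cells. Read by luminescence.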

[6] = qHTS assay to identify small molecule agonists or antagonists of the thyroid stimulating hormone receptor (TSHR) signaling pathway - wild type cell line counter screen (AID 1259384; calls by dose curve)
Procedure, shortened: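 Counter screen in untransfected Hek293: compounds (15-point titration, triplicate) plus phosphodiesterase inhibitor Ro20-1724 added after 18 h plating; 30 min RT. Intracellular cAMP via competitive d2/cryptate immunoassay, 1 h incubation.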

[7] = target: Thyrotropin receptor (Homo sapiens) (UniProt P16473); test: qHTS assay to identify small molecule antagonists of the thyroid stimulating hormone receptor (TSHR) signaling pathway (AID 1259385; calls by dose curve; also: nearly all actives have a fitted effect of over 20% in size)
Procedure, shortened: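 Antagonist mode: compound-treated TSHR-expressing HEK293 cells were stimulated with 1.5 ng/mL TSH (final) in presence of Ro20-1724 for 30 min at RT. HTRF cAMP detection after 1 h; each compound tested at 15 concentrations, triplicate.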

[8] = qHTS assay to identify small molecule agonists of the estrogen receptor alpha (ER-alpha) signaling pathway in the presence of an antagonist - cell viability counter screen (AID 1259386);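 also: series mostly up to about 92 µM; cells exposed to compounds for 22 h at 37 °C before the viability read; nearly all actives have a fitted effect of over 30% in size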
Procedure, shortened: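 Steps: 5-day stripped-FBS culture; seed and incubate 24hr; add ICI-182,780 (10.0nM final); pin 15-point compound titration; incubate 22hr at 37C; add CellTiter-Fluor at 21hr; read fluorescence.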

[9] = target: Progesterone receptor (Homo sapiens) (UniProt P06401); test: qHTS assay to identify small molecule antagonists of the progesterone receptor (PR) signaling pathway (AID 1346795; active = well fitted inhibition curve with a large enough effect in the signal ratio in the repeat runs, not every such curve was filed as active; the % refers to the signal ratio)
Procedure, shortened: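 Screening used a GripTite HEK293T line with PR-responsive UAS-beta-lactamase. Cells were challenged with compound in the presence of 1 nM R5020 final for 16 hr at 37C; B/G FRET substrate, 2 hr room temperature, fluorescence.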

[10] = qHTS assay to identify small molecule antagonists of the progesterone receptor (PR) signaling pathway - cell viability counter screen (AID 1346798); also: series mostly up to about 92 µM; nearly all actives have a fitted effect of over 50% in size
Procedure, shortened: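 Measures cytotoxicity in parallel with the PR antagonist reporter read: HEK293T PR-UAS-bla cells get compound and R5020 for 16 hr, and remaining viable cells are quantified by CellTiter-Glo luminescence.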

[11] = qHTS assay to identify small molecule agonists of the progesterone receptor (PR) signaling pathway - cell viability counter screen (AID 1346799; calls by dose curve; also: nearly all actives have a fitted effect of over 45% in size)
Procedure, shortened: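 Using the same plates as the PR reporter screen, HEK293T PR-UAS-bla cells received compounds for 16 hr at 37C and were then lysed with CellTiter-Glo; luminescence was read 30 min later at room temperature.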

[12] = qHTS assay to identify small molecule antagonists of the TGF-beta/Smad signaling pathway - cell viability counter screen (AID 1346824); also: nearly all actives have a fitted effect of over 50% in size
Procedure, shortened: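 Cytotoxicity counter-screen run in the same wells as the beta-lactamase Smad reporter read: CellTiter-Glo luminescence after 30 min at room temperature. HEK 293T SBE-bla cells had 5 hr compound exposure at 37 C with TGF-beta1 (0.25 ng/mL stock).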

[13] = qHTS assay to identify small molecule agonists of the TGF-beta/Smad signaling pathway - cell viability counter screen (AID 1346829); also: top concentration of the series differs between compounds; nearly all actives have a fitted effect of over 45% in size
Procedure, shortened: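 CellTiter-Glo luminescence readout; SBE-bla HEK 293T cells, overnight plating, compound 5 hr at 37 C/5% CO2, then bla substrate 2 hr RT, then CellTiter-Glo 30 min RT.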

[14] = qHTS assay to identify small molecule agonists of the TGF-beta/Smad signaling pathway (AID 1346859; active = well fitted activation curve with a large enough effect in the signal ratio in the repeat runs, not every such curve was filed as active; the % refers to the signal ratio; also: series mostly up to about 77 µM)
Procedure, shortened: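 Beta-lactamase reporter activity downstream of Smad binding elements was measured in stably transfected HEK 293T cells; compounds were incubated for 5 hr, substrate for 2 hr at room temperature.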

[15] = target: Estrogen receptor beta (Homo sapiens) (UniProt Q92731); test: qHTS assay to identify small molecule antagonists of the estrogen receptor beta (ER-beta) signaling pathway (AID 1259378; active = well fitted inhibition curve with a large enough effect in the signal ratio in the repeat runs, not every such curve was filed as active; the % refers to the signal ratio)
Procedure, shortened: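 Antagonist mode: compounds added to beta-lactamase reporter HEK293T ER-beta-UAS cells stimulated with E2 (1nM final), 16 hr at 37C. LiveBLAzer B/G FRET substrate, 2 hours room temperature, fluorescence read-out.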

[16] = target: Progesterone receptor (Homo sapiens) (UniProt P06401); test: qHTS assay to identify small molecule agonists of the progesterone receptor (PR) signaling pathway (AID 1346784; calls by dose curve; also: nearly all actives have a fitted effect of over 30% in size)
Procedure, shortened: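 Seed PR-UAS-bla HEK 293T cells (2% charcoal-stripped FBS), incubate 6 hr at 37C; add compounds in DMSO, 16 hr at 37C; add LiveBLAzer B/G substrate, 2 hr RT; read fluorescence intensity.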

[17] = target: Thyrotropin-releasing hormone receptor (Homo sapiens) (UniProt P34981); test: qHTS assay to identify small molecule antagonists of the thyrotropin-releasing hormone receptor (TRHR) signaling pathway (AID 1346877; active = well fitted inhibition curve with a large enough effect in the repeat runs, not every such curve was filed as active; also: series mostly up to about 51 µM)
Procedure, shortened: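 Human TRHR in HEK293 cells; inhibition of the intracellular calcium rise triggered by 1 nM TRH was followed by fluorescence over 3 min. Compounds were run at 15 concentrations, three replicates each.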

[18] = target: Thyrotropin-releasing hormone receptor (Homo sapiens) (UniProt P34981); test: qHTS assay to identify small molecule agonists of the thyrotropin-releasing hormone receptor (TRHR) signaling pathway (AID 1346891; calls by dose curve;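 also: HEK293 cells expressing TRHR with calcium dye readout; series mostly up to about 58 µM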)
Procedure, shortened: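 Overnight-plated (18 h, 37 °C, 5% CO2) TRHR-Hek293 cells; 2 h calcium dye at 37 °C; compound in DMSO; 3-min kinetic fluorescence read.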

[19] = target: Androgen receptor (Homo sapiens) (UniProt P10275); test: qHTS assay to identify small molecule agonists of the androgen receptor (AR) signaling pathway in the presence of an antagonist (AID 1259381; calls by dose curve; also: nearly all actives have a fitted effect of over 15% in size)
Procedure, shortened: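 AR antagonist background: nilutamide 3.0uM final. Cell line: MDA-kb2, MMTV-driven luciferase, responsive to both AR and GR. Exposure 16hr, 37C, no CO2; ONE-Glo luminescence.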

Measured: Potency

Chain of Estrogen receptor (Homo sapiens) (P03372 whole entry, looked up): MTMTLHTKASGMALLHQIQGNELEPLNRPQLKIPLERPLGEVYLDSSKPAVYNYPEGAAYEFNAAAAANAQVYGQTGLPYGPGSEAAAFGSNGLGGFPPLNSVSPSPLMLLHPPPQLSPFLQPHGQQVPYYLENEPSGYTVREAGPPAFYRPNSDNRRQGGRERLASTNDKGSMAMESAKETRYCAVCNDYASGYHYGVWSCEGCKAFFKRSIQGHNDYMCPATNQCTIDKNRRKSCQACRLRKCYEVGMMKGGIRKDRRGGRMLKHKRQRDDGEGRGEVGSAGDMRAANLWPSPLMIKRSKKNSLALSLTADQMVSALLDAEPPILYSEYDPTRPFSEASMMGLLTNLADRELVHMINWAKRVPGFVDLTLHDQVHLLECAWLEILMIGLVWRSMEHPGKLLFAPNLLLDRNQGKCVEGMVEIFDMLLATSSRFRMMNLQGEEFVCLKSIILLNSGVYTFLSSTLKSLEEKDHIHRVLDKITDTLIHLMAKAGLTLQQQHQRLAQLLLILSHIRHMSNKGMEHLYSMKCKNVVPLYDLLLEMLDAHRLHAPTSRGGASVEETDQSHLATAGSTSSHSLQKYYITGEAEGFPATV
Chain of Progesterone receptor (Homo sapiens) (P06401 whole entry, looked up): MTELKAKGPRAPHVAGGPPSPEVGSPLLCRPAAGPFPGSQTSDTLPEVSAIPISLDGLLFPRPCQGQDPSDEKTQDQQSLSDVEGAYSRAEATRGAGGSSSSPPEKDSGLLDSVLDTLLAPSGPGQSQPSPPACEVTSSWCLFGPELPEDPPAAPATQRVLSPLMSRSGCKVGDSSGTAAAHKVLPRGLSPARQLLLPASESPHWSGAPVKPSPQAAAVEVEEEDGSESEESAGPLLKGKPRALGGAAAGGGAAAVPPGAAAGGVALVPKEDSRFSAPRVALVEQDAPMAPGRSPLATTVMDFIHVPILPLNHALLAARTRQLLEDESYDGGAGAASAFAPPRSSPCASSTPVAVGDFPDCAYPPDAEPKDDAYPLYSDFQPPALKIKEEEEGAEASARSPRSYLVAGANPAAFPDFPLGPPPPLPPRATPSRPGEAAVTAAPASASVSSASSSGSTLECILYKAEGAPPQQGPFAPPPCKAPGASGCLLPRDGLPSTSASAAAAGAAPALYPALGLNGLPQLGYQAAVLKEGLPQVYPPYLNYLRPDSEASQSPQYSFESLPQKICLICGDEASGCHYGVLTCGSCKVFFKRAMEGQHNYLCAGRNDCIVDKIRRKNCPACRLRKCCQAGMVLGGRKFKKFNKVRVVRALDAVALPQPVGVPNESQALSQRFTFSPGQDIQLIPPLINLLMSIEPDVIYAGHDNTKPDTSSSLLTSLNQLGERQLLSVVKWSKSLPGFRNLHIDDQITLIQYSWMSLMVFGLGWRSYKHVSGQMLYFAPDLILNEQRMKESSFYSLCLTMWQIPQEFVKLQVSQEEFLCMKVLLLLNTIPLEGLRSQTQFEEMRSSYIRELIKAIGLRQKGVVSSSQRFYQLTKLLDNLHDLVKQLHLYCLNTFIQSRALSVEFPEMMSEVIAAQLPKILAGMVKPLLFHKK
Chain of Thyrotropin receptor (Homo sapiens) (P16473 whole entry, looked up): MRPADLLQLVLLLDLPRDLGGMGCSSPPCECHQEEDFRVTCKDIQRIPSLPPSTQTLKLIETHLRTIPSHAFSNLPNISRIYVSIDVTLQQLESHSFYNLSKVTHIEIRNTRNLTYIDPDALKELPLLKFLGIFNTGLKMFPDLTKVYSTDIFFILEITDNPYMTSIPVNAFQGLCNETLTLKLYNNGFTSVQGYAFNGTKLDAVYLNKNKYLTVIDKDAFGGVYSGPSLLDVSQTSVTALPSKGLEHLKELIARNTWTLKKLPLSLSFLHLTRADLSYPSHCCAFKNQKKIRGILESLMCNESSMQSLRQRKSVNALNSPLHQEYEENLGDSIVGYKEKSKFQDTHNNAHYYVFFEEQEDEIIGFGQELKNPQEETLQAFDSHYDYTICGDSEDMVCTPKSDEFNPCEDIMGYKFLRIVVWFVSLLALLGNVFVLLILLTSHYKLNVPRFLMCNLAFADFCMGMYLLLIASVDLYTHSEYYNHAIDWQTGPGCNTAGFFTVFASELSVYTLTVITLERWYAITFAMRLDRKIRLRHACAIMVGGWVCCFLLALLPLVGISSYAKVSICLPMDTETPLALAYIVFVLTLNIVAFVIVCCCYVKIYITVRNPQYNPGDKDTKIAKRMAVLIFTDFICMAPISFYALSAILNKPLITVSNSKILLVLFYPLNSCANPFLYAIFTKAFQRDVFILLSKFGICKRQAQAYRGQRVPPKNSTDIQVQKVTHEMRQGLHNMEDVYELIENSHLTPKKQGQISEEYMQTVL
Chain of Thyrotropin-releasing hormone receptor (Homo sapiens) (P34981 whole entry, looked up): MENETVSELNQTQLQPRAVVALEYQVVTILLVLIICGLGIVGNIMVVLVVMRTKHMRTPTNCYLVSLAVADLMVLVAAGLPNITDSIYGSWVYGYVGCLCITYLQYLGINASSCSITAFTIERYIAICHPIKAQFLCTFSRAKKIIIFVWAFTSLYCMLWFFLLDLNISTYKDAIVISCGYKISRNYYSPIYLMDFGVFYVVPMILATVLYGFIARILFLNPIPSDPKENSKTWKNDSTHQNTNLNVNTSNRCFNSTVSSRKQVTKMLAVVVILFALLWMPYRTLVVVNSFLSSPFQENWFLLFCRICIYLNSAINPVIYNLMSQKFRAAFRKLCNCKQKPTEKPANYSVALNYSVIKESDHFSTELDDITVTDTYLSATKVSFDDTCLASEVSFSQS
Chain of Estrogen receptor beta (Homo sapiens) (Q92731 whole entry, looked up): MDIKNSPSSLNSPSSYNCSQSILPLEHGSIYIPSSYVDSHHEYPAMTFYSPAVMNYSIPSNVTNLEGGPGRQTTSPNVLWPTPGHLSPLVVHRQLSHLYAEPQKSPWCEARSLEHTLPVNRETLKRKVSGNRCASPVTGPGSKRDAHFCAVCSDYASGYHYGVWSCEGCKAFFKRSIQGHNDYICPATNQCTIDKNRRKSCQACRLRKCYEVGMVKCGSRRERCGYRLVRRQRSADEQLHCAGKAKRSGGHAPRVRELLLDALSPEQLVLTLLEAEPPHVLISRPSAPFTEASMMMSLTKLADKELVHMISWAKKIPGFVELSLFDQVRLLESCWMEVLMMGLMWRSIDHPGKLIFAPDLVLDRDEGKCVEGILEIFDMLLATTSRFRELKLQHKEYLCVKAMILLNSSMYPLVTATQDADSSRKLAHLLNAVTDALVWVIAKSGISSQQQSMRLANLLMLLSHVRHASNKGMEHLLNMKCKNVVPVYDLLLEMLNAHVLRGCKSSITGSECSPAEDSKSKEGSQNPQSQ
Chain of Androgen receptor (Homo sapiens) (P10275 whole entry, looked up): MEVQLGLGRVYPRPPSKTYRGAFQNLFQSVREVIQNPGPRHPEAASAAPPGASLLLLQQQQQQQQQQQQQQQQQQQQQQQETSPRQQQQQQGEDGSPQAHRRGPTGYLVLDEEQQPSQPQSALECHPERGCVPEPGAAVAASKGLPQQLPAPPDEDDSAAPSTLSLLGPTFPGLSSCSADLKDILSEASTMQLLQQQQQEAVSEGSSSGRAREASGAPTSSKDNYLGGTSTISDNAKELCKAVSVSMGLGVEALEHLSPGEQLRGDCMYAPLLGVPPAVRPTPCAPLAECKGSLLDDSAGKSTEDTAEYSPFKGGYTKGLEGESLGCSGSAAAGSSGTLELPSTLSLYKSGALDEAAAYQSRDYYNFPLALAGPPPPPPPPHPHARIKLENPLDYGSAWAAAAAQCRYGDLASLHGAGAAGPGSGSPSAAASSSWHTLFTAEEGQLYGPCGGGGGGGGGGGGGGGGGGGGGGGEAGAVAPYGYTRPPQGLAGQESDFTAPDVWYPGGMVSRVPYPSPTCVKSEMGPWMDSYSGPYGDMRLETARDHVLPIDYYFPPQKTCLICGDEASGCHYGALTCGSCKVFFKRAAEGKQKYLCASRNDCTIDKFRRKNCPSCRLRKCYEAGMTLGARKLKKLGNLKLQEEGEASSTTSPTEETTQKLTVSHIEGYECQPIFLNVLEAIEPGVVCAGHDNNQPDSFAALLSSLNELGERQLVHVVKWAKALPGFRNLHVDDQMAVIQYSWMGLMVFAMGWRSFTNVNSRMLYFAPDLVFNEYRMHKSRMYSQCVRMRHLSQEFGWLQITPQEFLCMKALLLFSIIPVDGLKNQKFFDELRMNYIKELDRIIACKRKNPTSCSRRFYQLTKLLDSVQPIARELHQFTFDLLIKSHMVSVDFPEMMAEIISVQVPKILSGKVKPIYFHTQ

CCOC(=O)NC(O)C(Cl)(Cl)Cl (configuration not stated)
not listed: [15] | [16] | [17] | [18] | [19]
inactive: all other assays above

CCC1CCC(=O)O1 (configuration not stated)
not listed: [5] | [19]
inactive: all other assays above

C[N+]1(CCC(C(N)=O)(c2ccccc2)c2ccccc2)CCCCC1
not listed: [6] | [15] | [19]
inactive: all other assays above

Oc1cccc(Cl)c1
not listed: [7] | [8] | [12] | [14] | [15] | [19]
inactive: all other assays above

CCOC(=O)c1cncn1C(C)c1ccccc1 (configuration not stated)
not listed: [12] | [15] | [17] | [18] | [19]
inactive: all other assays above

O=CC=O
not listed: [6] | [17] | [18]
inactive: all other assays above

CCCC(C)(COC(N)=O)COC(=O)NC(C)C (configuration not stated)
not listed: [15] | [19]
inactive: all other assays above
